Source: PubChem BioAssay (National Center for Advancing Translational Sciences (NCATS))
Tau fibril FP: qHTS for Inhibitors of Tau Fibril Formation, Fluorescence Polarization; Microtubule-associated protein tau (Homo sapiens), P10636; AID 1468, 2008; actives 0.39% (n = 280,000); K18 P301L tau heparin fibrillization, Alexa594 FP, 6 h; Potency, µM (top dose mostly 57.7 µM), for the others: at the top dose activity, negative = inhibition, hits mostly inhibitors; also: potency is read from the fitted curve at half-maximal effect; nearly all actives have a fitted effect of over 55% in size
Target sequence (P10636 561-689 P618L limits assumed): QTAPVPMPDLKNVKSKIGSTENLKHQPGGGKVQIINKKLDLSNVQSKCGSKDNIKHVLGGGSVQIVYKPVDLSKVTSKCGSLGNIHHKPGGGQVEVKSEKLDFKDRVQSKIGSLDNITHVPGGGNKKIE
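Human tau K18 […] P301L fragment, 15 uM unlabeled plus 0.24 uM Alexa 594-labeled tau (final), with compound and 20 uM heparin in 100 mM sodium acetate pH 7; 6 hr at 37 C, then Alexa 594 FP read.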
KDM4E inh: qHTS Assay for Inhibitors of Human Jumonji Domain Containing 2E (JMJD2E); Lysine-specific demethylase 4E (Homo sapiens), B2RXH2; JMJD2E catalytic domain, FDH-coupled NADH fluorescence (FDH is formaldehyde dehydrogenase); Potency, µM (doses to about 57.1 µM), for the others: top-dose activity change, negative = inhibition, most hits filed as inhibitors; actives 1.6% (n = 230,000); active = well fitted inhibition curve with a large enough effect, not every such curve was filed as active; inconclusive = small, poorly fitted or top-dose-only effect, or another doubt; inactive = no such curve, though single readings can be large or run the other way;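 also: potency is read from the fitted curve at half-maximal effect; 0% = wells with enzyme and -100% = buffer wells without enzyme; nearly all actives have a fitted effect of over 50% in size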
Target sequence (B2RXH2 1-337 limits assumed): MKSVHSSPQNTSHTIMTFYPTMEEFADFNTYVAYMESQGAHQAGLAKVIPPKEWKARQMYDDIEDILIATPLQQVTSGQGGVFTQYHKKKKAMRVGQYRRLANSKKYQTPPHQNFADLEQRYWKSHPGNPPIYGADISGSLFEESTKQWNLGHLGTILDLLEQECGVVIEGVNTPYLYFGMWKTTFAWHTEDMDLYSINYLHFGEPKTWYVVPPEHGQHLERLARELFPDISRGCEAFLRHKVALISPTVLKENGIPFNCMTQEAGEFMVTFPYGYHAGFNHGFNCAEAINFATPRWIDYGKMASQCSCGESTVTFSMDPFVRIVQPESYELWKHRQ
Coupling enz: qHTS Assay for Inhibitors of Fructose-1,6-bisphosphate Aldolase from Giardia Lamblia: Coupling assay counterscreen. actives 0.67% (n = 290,000). activity change, negative = inhibition, % at 58.2 µM, hits read low. coupling enzyme system counterscreen, AmpLite Red fluorescence. AID 2472, 2010; in the data active = activity change below about -30%
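Final compound at 57.5 uM, incubated 10 min at RT with coupling enzyme reagent (glyceraldehyde-3-phosphate), then 20 min with substrate and AmpLite Red detection. Fluorescence read at 525/598 nm; tests interference with the coupling assay, not aldolase inhibition.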
Tau ThT inhib: qHTS for Inhibitors of Tau Fibril Formation, Thioflavin T Binding. recombinant tau K18 P301L, heparin-induced fibrillization, ThT fluorescence. AID 1460, 2008. Microtubule-associated protein tau (Homo sapiens), P10636. Potency, µM (titrated, usually from 57.4 µM), for the others: at the top dose activity, negative = inhibition, usual class: inhibitors. actives 2.1% (n = 270,000); also: potency is read from the fitted curve at half-maximal effect; nearly all actives have a fitted effect of over 55% in size
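Fibril formation assay: tau K18 P301L at 15 uM with trace Alexa 594 label, heparin inducer 20 uM, pH 7 sodium acetate buffer, 37 C for 6 hr; endpoint ThT signal.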
Tau fluor counter: Counterscreen qHTS for Inhibitors of Tau Fibril Formation, Fluorescence Polarization | tau K18 P301L (four-repeat tau fragment) Alexa594 fluorescence, heparin fibrillization | Potency, µM (highest dose often 57.7 µM), for the others: top-dose activity change, negative = decrease | actives 0.93% (n = 280,000) | AID 1463, 2008; also: potency is read from the fitted curve at half-maximal effect; nearly all actives have a fitted effect of over 55% in size
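Human K18 P301L tau (15 uM unlabeled plus 0.24 uM Alexa 594-labeled, final) in 100 mM sodium acetate pH 7 was mixed with compound and 20 uM heparin and incubated 6 hr at 37 C.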
* marks the source's active call; other numbers are inactive results; ? = inconclusive; / = no result shown; [ ] = dose if it differs, or a comment. Rows were chosen to be rich in hits. Some 3% of all compounds tested hit in one or more screens of this group. Unless noted, calls follow the shape of the dose curve; as a rule, active = well fitted curve in the direction sought with a large enough effect; inconclusive = small, poorly fitted or top-dose-only effect, or another doubt; inactive = no such curve, though single readings can be large; an effect the other way counts as inactive or inconclusive. Unless noted, % is scaled to controls: 0 for no effect and ±100 for the full control effect.

SMILES	Tau fibril FP	KDM4E inh	Coupling enz	Tau ThT inhib	Tau fluor counter
O=C(/C=C/c1ccccc1[N+](=O)[O-])Oc1ccccc1	/	/	0	/	/
O=C(CSc1ncccc1C(=O)Oc1ccccc1Cl)Nc1ccccc1Cl	-6%	/	/	-9%	-15%
Oc1ccc(C2CNCCc3c2cc(O)c(O)c3Cl)cc1 (stereo unspecified)	-9%	?	/	?	-17%
O=C(Nc1cccc(-c2nc3ncccc3o2)c1)c1ccc(-c2cccc(Cl)c2Cl)o1	-15%	/	/	?	?
Cc1ccc(C)c(N2CCN(CCCNC(=O)Cn3c(-c4cccs4)cc4ccccc43)CC2)c1	11%	/	/	?	-29%
Cc1ccc2nc(-c3ccc(O)cc3)c(Nc3ccc4c(c3)OCCO4)n2c1	16%	?	0	?	25µM*[quencher]
COc1ccc(OC)c(CC2C(=O)Nc3ccc(Br)cc32)c1 (stereo unspecified)	-6%	/	/	-6%	-24%
Cn1c(-c2ccccc2)c(/C=N/NC(=O)c2ccc(O)cc2)c2ccccc21	2%	?	-3	?	20µM*[quencher]
Cc1ccc(S(=O)(=O)NC2=C(N3CCN(c4ccccc4F)CC3)C(=O)c3ccccc3C2=O)cc1	4%	-4%	-27	16µM*	?
CCOc1cc(N2CCOCC2)c(OCC)cc1NC(C)C(=O)N1CCC(C)CC1 (stereo unspecified)	?	11µM*	-47*	?	-28%
COc1ccc(OC)c(CNC(=O)c2ccc(-c3nc(CSc4ccccc4)c(C)o3)cc2)c1	-12%	/	/	-6%	-26%
COc1cccc(N(Cc2nnc3n2CCCCC3)C(=O)Nc2cccc(Cl)c2)c1	1%	/	/	1%	4%
Cc1ccc(NC(=O)C2CCCN2S(=O)(=O)c2ccc3nc(-c4ccccc4)[nH]c3c2)cc1C (stereo unspecified)	?	/	/	-15%	32µM*[quencher]
CCOc1ccc2nc(N3CCCC(C(=O)Nc4cc(Cl)c(OC)cc4OC)C3)sc2c1 (stereo unspecified)	2%	/	/	?	?
O=C(O)c1ccccc1-c1ccc(/C=C/c2cc(C(F)(F)F)[nH]c(=O)n2)o1	1%	?	2	11%	11%
CC(C)CN1C(=O)c2ccc(NC(=O)c3cccs3)cc2C1=O	?	?	0	-10%	?
O=C(Nc1ccccc1-c1nc2ccccc2s1)c1ccc(F)cc1	-4%	/	/	-11%	-14%
COc1ccc(OC)c(NC(=S)N(CCc2c(C)[nH]c3ccccc23)Cc2cccs2)c1	3%	3%	-4	-13%	7.1µM*[quencher]
S=C(NCCN1CCOCC1)N/N=C/c1cccs1	/	/	1	/	/
COc1ccccc1NC(=O)CSc1nc2c(oc3ccccc32)c(=O)n1-c1ccc(C)cc1	-11%	/	/	-6%	-8%
CCOc1ccc2oc(=O)cc(CN3CCN(C(=O)c4ccc(Cl)cc4)CC3)c2c1	4%	/	/	-2%	3%
Cc1ccc(C2=NC(=O)/C(=C/c3cc(O)c(O)c(Br)c3)S2)cc1	?	13µM*	-6	4µM*	2.8µM*[quencher]
CCN(CC)c1ccc(/C=N/NC(=O)Cc2cccs2)c(O)c1	13%	-17%	1	?	13µM*[quencher]
COc1ccc(C=O)cc1CN1CCCN(Cc2ccc(Cl)cc2)S1(=O)=O	/	/	-3	/	/
COc1ccc(NC(=O)CN2CCN(Cc3ccc4c(c3)OCO4)CC2)cc1OC	5%	0%	-38*	-7%	-4%
SMILES	Tau fibril FP	KDM4E inh	Coupling enz	Tau ThT inhib	Tau fluor counter
O=C(/C=C/c1ccco1)NC(=S)Nc1ccc(Cl)cn1	-3%	?	-2	22µM*	?
COc1ccccc1C(=O)NC(=S)/C=C1/N(C)c2ccccc2C1(C)C	4%	0%	3	2%	2%
Cc1ccc(-n2ncc3c(N(C)Cc4ccccc4)ncnc32)cc1	-2%	/	/	-3%	-19%
CCc1ccc(S(=O)(=O)/N=C2\C=C(Nc3ccc(O)cc3)C(=O)c3ccccc32)cc1	/	/	-35*	/	/
Cc1c(Cl)cccc1NS(=O)(=O)c1ccc(-c2cnc(C3CC3)o2)cc1	-6%	/	/	-16%	?
Cc1ccc(-c2[nH]c3ccccc3c2SCCNC(=O)c2ccc(S(=O)(=O)N3CCOCC3)cc2)cc1	2%	-15%	1	-4%	3.5µM*[quencher]
COc1cccc(NC(=O)Nc2cccc(C)n2)c1	/	/	3	/	/
COc1cccc(CNCCSc2nnnn2-c2ccccc2)c1OC	1%	/	/	-5%	-9%
OCC[n+]1ccc(/C=C/c2c[nH]c3ccccc23)cc1	-8%	0%	-48*	?	-19%
Cc1ccc(N=Nc2ccc(O)cc2)c(Br)c1	/	/	-1	/	/
O=C(CNc1cccc(C(F)(F)F)c1)N/N=C/c1cn(-c2ccccc2)nc1-c1ccccc1	8.9µM*	-27%	-4	0%	?
CN1/C(=C\P(=O)(N(C)C)N(C)C)C(C)(C)c2ccccc21	?	4%	-1	32µM*	?
COc1ccc(-c2nc(SCC(=O)Nc3ccc4c(c3)OCCO4)c(-c3ccc(F)cc3)[nH]2)cc1OC	5%	/	/	-12%	6.3µM*[quencher]
C[C@H]1C(=O)N(S(=O)(=O)c2ccccc2[N+](=O)[O-])[C@H]1c1ccc(-c2ccccc2)cc1	/	/	11	/	/
COc1ccc(OC)c2[nH]c(=O)c(CCNS(=O)(=O)c3ccc(Cl)cc3)cc12	4%	4%	-33*	2%	-1%
O=c1c(Cl)c(O)c2cccc3c4ccccc4n1c23	?	?	5	14µM*	?
CC(=O)Oc1cc(OC(C)=O)c2c(c1)OC(c1ccc(OC(C)=O)c(OC(C)=O)c1)C(OC(C)=O)C2 (stereo unspecified)	-8%	6%	0	-18%	-11%
COc1cc(/C=C2\SC(=O)N(Cc3ccc(F)cc3)C2=O)cc([N+](=O)[O-])c1O	16%	-12%	6	14µM*	-18%
CC1(OC(=O)c2ccc(Cl)nc2)C(=O)C=c2cc(-c3ccsc3)ncc2=C1OC(=O)C1CCCC1 (stereo unspecified)	-6%[11.6 µM]	-1%[11.4 µM]	-3	4%[11.5 µM]	0%[11.6 µM]
CCNc1ccc(Br)cc(C(=O)/C=C/c2c(Cl)cccc2Cl)c1=O	?	?	-18	13µM*	?
CN1CCN(C(=O)c2sc(=S)n(-c3ccccc3)c2N)CC1	?	1%	-48*	?	-15%
CCS(=O)(=O)N1N=C(c2ccc(C)cc2)CC1c1cc2ccc(OC)cc2nc1Cl (stereo unspecified)	40µM*	/	/	-9%	?
